Screening results (PubChem)
PAFAH1B2 inh = inhibitors of human PAFAH1B2. recombinant PAFAH1B2, FP-rhodamine activity probe, fluorescence polarization. P68402. AID 492953. 1.2% of 340,000 active. inhibition, % at 3.39 µM;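 active = inhibition above the mean of all tested compounds plus 3 SD, cut at about 24% in these data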;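 also: 0% = enzyme with DMSO and 100% = wells lacking PAFAH1B2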
Target sequence (P68402 whole entry, looked up): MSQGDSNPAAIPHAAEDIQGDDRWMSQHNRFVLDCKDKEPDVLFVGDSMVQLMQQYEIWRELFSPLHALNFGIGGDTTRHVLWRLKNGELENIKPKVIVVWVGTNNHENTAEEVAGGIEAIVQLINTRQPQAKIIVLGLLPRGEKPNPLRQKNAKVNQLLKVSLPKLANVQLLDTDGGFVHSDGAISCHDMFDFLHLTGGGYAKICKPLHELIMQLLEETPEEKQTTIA
pPAFAH FP inh = inhibitors of human plasma PAF acetylhydrolase (pPAFAH). Q13093. recombinant pPAFAH, FP-rhodamine probe fluorescence polarization. inhibition, % at 3.39 µM. 1.5% of 330,000 active. AID 463082;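 active = inhibition above the mean inhibition across the screen plus 3 SD, cut at about 25% in these data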;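 also: inhibitors block binding of the rhodamine activity-based probe so polarization drops; 0% = enzyme with DMSO and 100% = wells lacking pPAFAH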
PAFAH1B3 inh = blocks human PAF acetylhydrolase 1B catalytic subunit 3; AID 492972; 0.28% of 340,000 active; recombinant PAFAH1B3, FP-rhodamine probe, fluorescence polarization; inhibition, % at 3.39 µM; Q15102;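 active = inhibition above the screen-wide average of all tested compounds plus 3 SD, cut at about 25% in these data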;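 also: 0% = enzyme with DMSO only and 100% = wells lacking PAFAH1B3 protein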
Target sequence (Q15102 whole entry, looked up): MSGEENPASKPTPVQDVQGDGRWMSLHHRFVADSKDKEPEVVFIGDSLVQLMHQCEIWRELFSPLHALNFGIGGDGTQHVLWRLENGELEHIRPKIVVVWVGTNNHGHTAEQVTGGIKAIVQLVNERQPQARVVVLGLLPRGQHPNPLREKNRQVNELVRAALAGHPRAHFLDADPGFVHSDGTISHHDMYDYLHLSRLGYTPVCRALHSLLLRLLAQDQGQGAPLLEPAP
PAFAH2 FP inh = inhibitors of human PAFAH2; Q99487; recombinant PAFAH2, FP-rhodamine activity probe, fluorescence polarization; inhibition, % at 3.39 µM; 0.99% of 340,000 active; AID 492956;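 active = inhibition above the mean over all tested compounds plus 3 SD, cut at about 30% in these data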;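 also: inhibitors block probe labeling of enzyme so polarization drops; 0% = enzyme with DMSO and 100% = wells lacking PAFAH2 protein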
PME-1 primary = PME-1 (human) inhibition; Q9Y570; recombinant PME-1, FP-Rh probe fluorescence polarization; inhibition, % at 5.9 µM; 0.53% of 320,000 active; AID 2130;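 active = inhibition above the campaign mean of all compounds plus 3 SD, cut at about 26% in these data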;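 also: competitive labeling of PME-1 active site by serine hydrolase directed probe; 0% = PME-1 with DMSO and 100% = wells lacking PME-1 enzyme; inhibitors block probe labeling so polarization falls and inhibition rises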
Fam108B counter = counter-screen for RBBP9 inhibitors: inhibitors of mouse Fam108B; recombinant Fam108B, FP-Rh probe fluorescence polarization; inhibition, % at 9.51 µM; 0.33% of 300,000 active;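 active = inhibition above the screen mean inhibition plus 3 SD, computed separately per campaign, cut at about 18% in these data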;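 also: inhibitors lower polarization as less probe binds the enzyme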
Fam108b confirm = confirmation of mouse Fam108b serine hydrolase inhibitors | shares compounds with Fam108B counter | recombinant Fam108b, FP-Rh probe fluorescence polarization | inhibition, % at 9.51 µM | 44% of 930 active | AID 1978;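 active = inhibition above a limit from the primary screen, the mean over all compounds plus 3 SD, cut at about 19% in these data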;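 also: 0% = median of active Fam108b wells and 100% = catalytically dead S170A mutant; inhibitors free the probe so polarization falls as inhibition rises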
Fam108b ABPP HTS = inhibits mouse Fam108b in gel-based ABPP | shares compounds with Fam108B counter | recombinant Fam108b, fluorophosphonate probe | inhibition, % at 20 µM | 44% of 260 active | AID 588649; in the data active = inhibition above about 40%
* marks the source's active call; other numbers are inactive results; x = not tested or not shown. Compounds with a hit are over-represented: about 2.9% of the library has one in this group of screens.

SMILES	PAFAH1B2 inh	pPAFAH FP inh	PAFAH1B3 inh	PAFAH2 FP inh	PME-1 primary	Fam108B counter	Fam108b confirm	others
CC1=NN(C(N)=S)C(=O)C1N=Nc1c(Br)cc(Br)cc1Br (stereo not drawn)	2.1	15.4	5.6	22.2	8.9	29.5*	33.4*	Fam108b ABPP HTS=35.0
Cc1ccc(S(=O)(=O)N2[C@@H](c3ccc(Cl)cc3)C(C(=O)O)=C[C@H]2C(C)(C)C)cc1	51.1*	1.1	2.7	-2.3	x	x	x
O=c1oc(-c2cccs2)nc2ccc(Br)cc12	2.7	-5.6	4.1	18.0	-10.0	-11.1	x
COc1ccc(C(=O)O)cc1S(=O)(=O)NC(C)(C)C	-1.6	-2.7	3.0	-1.6	1.2	2.2	x
CC1=Nc2ccccc2/C1=C\c1sc(Nc2ccc(C)cc2)nc1O	2.9	27.6*	5.0	-0.7	51.9*	23.0*	5.2
Cc1cc2nc(-c3ccc(SCc4ccc(C#N)cc4)nc3)[nH]c2cc1C	1.1	6.5	-0.9	-5.4	3.5	25.9*	6.3
CCOc1cccc(/C=N/NC(=S)Nc2cc(S(=O)(=O)N3CCOCC3)ccc2N2CCOCC2)c1O	3.2	9.4	10.3	17.9	32.0*	18.4*	12.5
CC(Sc1nnc(N)s1)C(=O)NNC(=O)c1cccc(Cl)c1 (stereo not drawn)	2.8	4.1	9.5	-1.9	x	x	x
O=c1c2c3c(sc2n(CCN2CCOCC2)c(=O)n1Cc1ccco1)CCCCC3	0.0	14.5	-2.3	-4.3	-1.4	20.4*	16.3
O=C(Cn1ccccc1=O)NCc1ccc(F)cc1	2.0	33.3*	-8.2	-1.4	-0.1	-0.2	x
O=C(Nc1ccc(S(=O)(=O)N2CCCCC2)cc1)c1ccco1	1.5	4.5	-5.5	4.9	-1.4	-3.4	x
O=C(/C(=N/N=C/c1ccc(O)c(O)c1)c1ccccc1)c1ccccc1	18.7	29.7*	2.4	-9.2	30.1*	22.0*	x
O=C(NC1=NCCS1)c1ccc(F)c(S(=O)(=O)N2CCOCC2)c1	-0.1	0.3	6.0	1.7	x	x	x
CCCC(=O)NCCc1cc2ccc(C)c(C)c2[nH]c1=O	2.5	1.0	-2.4	-1.6	-8.3	1.3	x
Cn1c2ccccc2c(=O)n2c(=O)c3ccccc3cc12	x	-3.2	x	x	6.7	28.7*	5.8
NNc1nc2c(-c3ccc(Cl)cc3)nnn2c2ccccc12	-2.5	0.7	-3.8	-2.1	-16.3	54.9*	64.8*	Fam108b ABPP HTS=0.0
O=C(O)C1=C[C@H](c2csc3ccccc23)C[C@H](OCc2ccc(CO)cc2)O1	-4.1	6.2	-1.5	6.5	-3.3	31.5*	-5.3
O=C(Nc1cc(Sc2ccccn2)cc([N+](=O)[O-])c1)c1cccc(F)c1	8.5	4.4	14.7	-15.9	3.6	20.9*	-5.0
COc1ccc(CNC(=O)c2ccc3nccnc3c2)cc1	1.2	15.1	0.0	-0.5	-0.6	19.0*	5.1
Cc1c(O)ccc(/C(Cc2ccc3ccccc3n2)=N\O)c1O	28.6*	18.9	53.5*	27.6	50.0*	25.0*	29.4*
O=C(Cn1c(O)c(/C=C2\C=Nc3ccccc32)sc1=O)N1CCOCC1	3.7	4.5	1.2	-2.6	9.4	-8.2	x
COc1ccccc1C(=O)n1nc(-c2ccco2)nc1SC	-1.7	2.4	-5.2	5.0	-5.3	-3.8	x
Cc1ccc2nc(CSc3nc(C)ccc3C#N)[nH]c2c1	-0.1	4.7	3.0	3.2	4.2	41.6*	39.6*	Fam108b ABPP HTS=55.0*
Cc1nn(C)cc1CN(C)C(=O)c1nn2c(c1Br)NC(c1cccs1)CC2C(F)(F)F (stereo not drawn)	4.7	-0.4	7.0	-3.0	4.0	0.1	x
O=C(CN1C(=O)C2C3C=CC(C3)C2C1=O)N1CC=C(c2ccccc2)CC1 (stereo not drawn)	1.1	3.6	5.4	4.2	-0.8	1.5	x
Cc1ccc(CNC(=O)c2ccccc2NS(C)(=O)=O)cc1	6.9	1.1	1.4	-2.9	2.8	2.2	x
CCCCn1c(N)c(N(CCOC)C(=O)c2ccc(N3C(=O)c4ccccc4C3=O)cc2)c(=O)[nH]c1=O	1.9	x	3.2	-4.6	x	x	x
CCSC1=N/C(=C\c2ccc3c(c2)OCO3)C(=O)S1	0.0	-2.5	-5.3	17.1	-7.9	-2.0	x
O=c1c2c3c(sc2n(CCN2CCCCC2)c(=O)n1Cc1ccco1)CCCCC3	1.3	10.7	-9.6	2.3	0.3	21.1*	28.1*
